# Results from PubChem BioAssay (NCATS).
# Several values for one entry are separate records, joined by “and”; a condition that tells them apart may be missing. Identical values can stand only once. Results filed as inconclusive are left out. Entries that show only a call come without a potency. Some structures have more than one record in an assay (separate samples or runs), and their calls can disagree. Activity calls are given as the source filed them. Calls come from the whole dose curve; as a rule, active = well fitted inhibition curve with a large enough effect; inconclusive = small, poorly fitted or top-dose-only effect; inactive = flat fitted curve, though single readings scatter. *1 amine or outer side, *2 acyl side, *3 side chain or, on linkers, in order; H or OH if unused. Where a SMILES comes first, the peptide text is derived from it. Bridges are numbered along the chain shown (N, C = ends). [ ]: non-standard residue; d: D form. The star is where a group is joined. ξ: configuration not given here. ξhTyr(3S-OH,4S-OH,3'-OSO3H) = NC(C(=O)O)[C@H](O)[C@@H](O)c1ccc(O)c(OS(=O)(=O)O)c1; Orn(4R-OH,5R-OH) = O=C([C@H](C[C@@H](O)[C@@H](O)N[*:3])N[*:1])[*:2]; X2 = CCCCCOc1ccc(-c2cc(-c3ccc(C(=O)*)cc3)no2)cc1; X3 = C[C@H]1CN([*:1])C(C(=O)[*:2])[C@H]1O; ξGln(3R-OH) = NC(=O)C[C@@H](O)C(N)C(=O)O; ξPro(4R-OH) = O=C(O)C1C[C@@H](O)CN1; ξThr(3R) = C[C@@H](O)C(N)C(=O)O
# Biological target: Phospholipid hydroperoxide glutathione peroxidase GPX4 (Homo sapiens) (UniProt P36969)
# Experiment: Primary qHTS Assay for Inhibitors of Recombinant Selenoprotein Glutathione Peroxidase 4 (GPX4) (AID 1845192); note: nearly all actives have a fitted effect of over 65% in size
# Settings: recombinant GPX4, GR-coupled NADPH fluorescence, 15 min; series mostly up to 27.8 µM
# Outline: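 NADPH consumption, followed by fluorescence at 340/450 nm between 0 and 15 min, reports GPX4 activity via coupled glutathione reductase (100 nM). Enzyme 200 nM was pre-exposed to compound 30 min; 0.5 mM cumene hydroperoxide and 1 mM GSH served as substrates.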
# Potency is the fitted concentration of half-maximal effect.
# Phospholipid hydroperoxide glutathione peroxidase GPX4 (Homo sapiens), sequence (P36969 whole entry, looked up): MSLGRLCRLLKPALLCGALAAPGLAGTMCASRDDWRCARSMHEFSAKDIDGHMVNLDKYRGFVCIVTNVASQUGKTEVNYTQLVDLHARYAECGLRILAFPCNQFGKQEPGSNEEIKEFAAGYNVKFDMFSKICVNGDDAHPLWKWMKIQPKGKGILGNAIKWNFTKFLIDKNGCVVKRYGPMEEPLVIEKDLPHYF
row,SMILES,Potency
1,NC1(c2ccc(NC(=O)c3ccnc(-c4cc(C(=O)O)ccn4)c3)cc2)CC1,inactive
2,O=C(O)c1cccc(C(=O)CCC2OC(n3cnc4c(=O)[nH]cnc43)C(O)C2O)c1 (centres undefined),inactive
3,COc1cc(O)cc(O[C@@H]2O[C@H](CO)[C@@H](O[C@@H]3OC[C@](O)(CO)[C@H]3O)[C@H](O)[C@H]2O)c1OC,inactive
4,CS(=O)(=O)c1ccccc1N1CCN(c2nc3c(c(=O)[nH]2)CSCC3)CC1,inactive
5,Nc1nc(COC(=O)c2ccc([N+](=O)[O-])cc2)nc(Nc2ccccc2)n1,inactive
6,CC(=O)O[C@@H]1[C@H](O[C@@H]2OC[C@](O)(CO)[C@H]2O)[C@@H](O[C@@H]2O[C@@H](C)[C@H](O)[C@@H](O[C@@H]3O[C@H](CO)[C@@H](O)[C@H](O)[C@H]3O)[C@H]2O)[C@H](OC(=O)[C@]23CCC(C)(C)C[C@H]2C2=CCC4[C@@]5(C)C[C@H](O)[C@H](O[C@@H]6O[C@H](C(=O)O)[C@@H](O)[C@H](O)[C@H]6O)[C@@](C)(C(=O)O)C5CC[C@@]4(C)[C@]2(C)CC3)O[C@@H]1C (some centres undefined),inactive
7,C=C(C(=O)O)C1CC(OC(=O)CC(C)CC)C2(C)CCCC(=C)C2C1 (centres undefined),inactive
8,OC[C@H]1O[C@@H](OC[C@H]2O[C@@H](OCc3ccccc3)[C@H](O)[C@@H](O)[C@@H]2O)[C@H](O)[C@@H](O)[C@@H]1O,inactive
9,C=C1C[C@H](O)[C@@H](O)[C@@]2(C)C1[C@@H](O)[C@H]1OC(=O)C3[C@@H](C)[C@@H](O)[C@H](O)C2[C@]31C (some centres undefined),inactive
10,C=C1CC2C(C)(CCC(=O)O)C(C(C)(C)O)CCC2(C)C2(C(=O)OC)C(=O)C(C)(O)C(=O)C12C (centres undefined),inactive
11,COC(=O)C1(O)C(OC(C)=O)CCC2C3(CC(c4ccoc4)OC3=O)C(C)=CCC21C(=O)OC (centres undefined),inactive
12,C[C@@H]1O[C@@H](O[C@H]2[C@@H]3C=CO[C@@H](O[C@@H]4O[C@H](CO)[C@@H](O)[C@H](O)[C@H]4O)[C@@H]3[C@@]3(CO)O[C@@H]23)[C@H](O)[C@H](O)[C@H]1OC(=O)/C=C/c1ccc(O)cc1,inactive
13,CCC(=O)OCC(=O)[C@@]1(OC(=O)CC)[C@@H](C)C[C@H]2[C@@H]3CCC4=CC(=O)C=C[C@]4(C)[C@@]3(F)[C@@H](O)C[C@@]21C,inactive
14,OC[C@@]1(O)CO[C@H](OC[C@H]2O[C@@H](OCCc3ccccc3)[C@H](O)[C@@H](O)[C@@H]2O)[C@@H]1O,inactive
15,Cc1c(Cc2ccc3ccccc3n2)c2cc(F)ccc2n1CC(=O)O,inactive
16,C=C1CCC2(OC1)OC1CC3C4CC=C5CC(O)CC(O[C@@H]6OC[C@H](OC(=O)C(O)C(C)CC)[C@H](O)[C@H]6O[C@@H]6O[C@@H](C)[C@H](O)[C@@H](O)[C@H]6O)C5(C)C4CCC3(C)C1C2C (some centres undefined),inactive
17,C[C@H](/C=C/[C@@]1(O)[C@H](C)CC(=O)CC1(C)C)O[C@@H]1O[C@H](CO[C@@H]2OC[C@@H](O)[C@H](O)[C@H]2O)[C@@H](O)[C@H](O)[C@H]1O,inactive
18,C[C@@H]1C[C@@H](O)[C@@]2(CO)C(CO)=CCC[C@@H]2[C@@]12C[C@@H](c1ccoc1)OC2=O,inactive
19,CC1(C)CC[C@]2(C(=O)O)CC[C@]3(C)C(=CCC4[C@@]5(C)CC[C@H](O[C@H]6O[C@H](C(=O)O)[C@@H](O)[C@H](O[C@@H]7O[C@H](CO)[C@H](O)[C@H](O)[C@H]7O)[C@H]6O)C(C)(C)C5CC[C@]43C)[C@@H]2C1 (some centres undefined),inactive
20,C=CC(C)(O)CC/C=C(\C)C1CC=C(C)C(=O)O1 (centres undefined),inactive

row,SMILES,Potency
1,COc1cc(C(CO)C(OC2OC(CO)C(O)C(O)C2O)c2ccc(O)c(OC)c2)ccc1O (centres undefined),inactive
2,CC12CC(O)C(O)C=C1c1cc(O)cc(O)c1C(=O)O2 (centres undefined),inactive
3,C[C@]1(OC(=O)/C=C\c2ccc(O)cc2)C[C@@H](O)[C@]2(O)C=CO[C@@H](O[C@@H]3O[C@H](CO)[C@@H](O)[C@H](O)[C@H]3O)C12 (some centres undefined),inactive
4,CCCCNc1nc(N)c2[nH]c(=O)n(Cc3ccc(OCCN(C)C)nc3)c2n1,inactive
5,COc1cc(/C=C/C(=O)O[C@H]2C[C@@H]3C(C(=O)O)=CO[C@@H](O[C@@H]4O[C@H](CO)[C@@H](O)[C@H](O)[C@H]4O)[C@@H]3[C@H]2C)ccc1O,inactive
6,COC1OC(=O)C2=C1C1(C)CCCC(C)(C)C1CC2O (centres undefined),inactive
7,C/C=C/C=C/C=C/C(=O)N(C)C(C(=O)NC(C)C(=O)N1CCCC1C(N)=O)C(C)C (centres undefined),inactive
8,Cc1[nH]c2ccccc2c1CC(=O)N[C@@H](Cc1ccccc1)C(=O)N(C)c1ccccc1,inactive
9,C[C@H]1CC[C@H]2[C@@H](C=C[C@@](C)(O)[C@]2(C)C(=O)CCO)C1,inactive
10,CC1(CO)CCCC2(C)C3COC(=O)C3=CC(O)C12 (centres undefined),inactive
11,COC(=O)C1=CO[C@@H](O[C@@H]2O[C@H](CO)[C@@H](O)[C@H](O)[C@H]2O)[C@@H]2[C@@H](C)[C@@H](OC(=O)/C=C/c3ccccc3)[C@@H](O)[C@H]12,inactive
12,C=C[C@H]1[C@H](O[C@@H]2O[C@H](CO)[C@@H](O)[C@H](O)[C@H]2O)OC=C(C(=O)OC)[C@H]1CC=O,inactive
13,O=[N+]([O-])c1cc(Cl)ccc1S(=O)(=O)N1CCN(Cc2ccccc2)CC1,inactive
14,CCC1=C(C)C(=O)C(C)CC12C(=O)CCC2C(=O)O (centres undefined),inactive
15,CC(=O)c1ccc(O[C@@H]2O[C@H](CO[C@@H]3OC[C@@H](O)[C@H](O)[C@H]3O)[C@@H](O)[C@H](O)[C@H]2O)cc1,inactive
16,CC1=C(C(=O)OC2OC(COC3OC(CO)C(O)C(O)C3O)C(O)C(O)C2O)C(C)(C)CCC1 (centres undefined),inactive
17,"CCCCCOc1ccc(-c2cc(-c3ccc(C(=O)N[C@H]4C[C@@H](O)[C@@H](O)NC(=O)C5[C@@H](O)[C@@H](C)CN5C(=O)C([C@H](O)CC(N)=O)NC(=O)C([C@H](O)[C@@H](O)c5ccc(O)c(OS(=O)(=O)O)c5)NC(=O)C5C[C@@H](O)CN5C(=O)C([C@@H](C)O)NC4=O)cc3)no2)cc1 (stereo partly drawn) (X2-[Orn(4R-OH,5R-OH)][ξThr(3R)][ξPro(4R-OH)][ξhTyr(3S-OH,4S-OH,3'-OSO3H)][ξGln(3R-OH)][X3]; lactam 1-C)",inactive and 2 µM (active)
18,CC1(C(=O)O)CCCC2(C)C3CCC4CC3(CCC12)CC4C(=O)O (centres undefined),inactive
19,CC(O)CCc1ccc(O[C@@H]2O[C@H](CO)[C@@H](O)[C@H](O)[C@H]2O)cc1 (some centres undefined),inactive
